Assay outcomes: PubChem BioAssay, The Scripps Research Institute Molecular Screening Center
bovine MsrA act – bovine MsrA enzyme activators, primary screen, biochemical, absorbance, HTS; Methionine sulfoxide reductase A (Bos taurus); purified bovine MsrA, absorbance read-out; activation, % at 10.6 µM; 360,000 compounds, 0.3% hits; AID 602163, 2012; in the data active means activation above about 7.5%;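 further: 0% = vehicle and 100% = reference activator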
PG9 Ab binder – binders of HIV-1 gp120 antibody PG9, primary screen, biochemical, TR-FRET; HIV-1 gp120 / PG9 antibody interaction; TR-FRET gp120-PG9 antibody binding; inhibition, % at 6.7 µM; 360,000 compounds, 0.43% hits; in the data active means inhibition above about 8.5%
MsrA inhibitor – bovine MsrA enzyme inhibitors, primary screen, biochemical, absorbance, HTS | Methionine sulfoxide reductase A (Bos taurus) | purified bovine MsrA, absorbance read-out | inhibition, % at 15.5 µM | 360,000 compounds, 0.75% hits | AID 651718, 2012; in the data active means inhibition above about 4.5%;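 further: 0% = vehicle wells with enzyme and 100% = reference inhibitor wells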
rCAG binder – binders of r(CAG) RNA repeats, primary screen, biochemical, fluorescence; 370,000 compounds, 1.3% hits; AID 651821, 2012; inhibition, % at 3 µM; r(CAG) RNA repeat, TO-PRO-1 dye displacement fluorescence;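 active means inhibition above the plate cutoff, the mean of all test compounds on that plate plus 3 SD, cut at about 35% in these data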;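 further: 0% = DMSO alone and 100% = 100 µM mitoxantrone as full dye displacement; higher means more dye released from RNA so lower well fluorescence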
sPLA2-III inh – human group III sPLA2 inhibitors, primary screen, biochemical, QFRET, BODIPY PC-A2 liposome substrate; Group 3 secretory phospholipase A2 (Homo sapiens), Q9NZ20; QFRET BODIPY PC-A2 liposome hydrolysis, fluorescence; inhibition, % at 12.2 µM; 370,000 compounds, 0.56% hits;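 active means inhibition above mean plus 3 SD of compounds lying within the high and low control bounds, cut at about 19% in these data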;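 further: 0% = median of test compound wells and 100% = no enzyme DMSO wells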
Target sequence (Q9NZ20 whole entry, looked up): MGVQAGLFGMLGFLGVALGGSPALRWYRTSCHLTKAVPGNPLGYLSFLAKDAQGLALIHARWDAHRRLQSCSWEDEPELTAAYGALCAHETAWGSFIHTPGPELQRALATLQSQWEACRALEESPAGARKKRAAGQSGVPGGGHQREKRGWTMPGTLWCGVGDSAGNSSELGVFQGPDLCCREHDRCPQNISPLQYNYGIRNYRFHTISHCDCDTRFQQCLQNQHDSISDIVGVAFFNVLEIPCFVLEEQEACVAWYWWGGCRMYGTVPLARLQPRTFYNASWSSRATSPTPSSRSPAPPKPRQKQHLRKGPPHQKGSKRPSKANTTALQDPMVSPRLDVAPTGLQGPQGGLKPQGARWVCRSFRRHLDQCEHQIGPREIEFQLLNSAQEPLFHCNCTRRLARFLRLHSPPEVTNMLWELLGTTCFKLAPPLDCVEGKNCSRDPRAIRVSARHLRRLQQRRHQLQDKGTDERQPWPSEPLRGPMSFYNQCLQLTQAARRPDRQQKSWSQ
rCAG bind conf – small molecules binding CAG repeat RNA – biochemical, fluorescence, confirmation; shares compounds with rCAG binder; r(CAG) RNA repeat, TO-PRO-1 dye displacement fluorescence; inhibition, % at 3 µM; 4,300 compounds, 70% hits;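 active means inhibition above a per-plate cutoff, the mean inhibition of sample wells plus 3 SD, cut at about 35% in these data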;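 further: loss of TO-PRO-1 fluorescence as compound displaces dye from 1x1 AA loop RNA; 0% = DMSO only wells and 100% = 100 µM mitoxantrone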
DNA CAG counter – displacement of TO-PRO-1 from CAG DNA duplex, counter-screen for rCAG RNA repeat binder project, biochemical, fluorescence, TO-PRO-1 dye, d(CAG) DNA oligo. shares compounds with rCAG binder. inhibition, % at 3 µM. AID 652068, 2013. d(CAG) DNA oligo TO-PRO-1 dye displacement. 4,300 compounds, 94% hits;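 active means inhibition above its plate's cutoff, the mean test-well inhibition plus 3 SD, cut at about 4.8% in these data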;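 further: 0% = DNA dye mix with DMSO and 100% = 100 µM mitoxantrone; hits displace the dye from DNA and so lower well fluorescence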
* = called active by the depositor; . = no result shown. Shown are actives, neighbours in structure and some others; about 3.2% of the full set was active somewhere.

SMILES | bovine MsrA act | PG9 Ab binder | MsrA inhibitor | rCAG binder | sPLA2-III inh | rCAG bind conf | DNA CAG counter
CCOC(=O)c1c(NS(=O)(=O)c2cccc(OC)c2)sc2c1CCC2 | -1 | -3 | 0 | 60* | -13 | 69* | 23*
Cc1ccc2c(nc3s/c(=C\c4ccc(-c5ccccc5C(=O)O)o4)c(=O)n32)c1C | -1 | -1 | 1 | 54* | 2 | 89* | 75*
CCOc1cc(/C=N/Nc2ccc(S(=O)(=O)Nc3ccccc3C(=O)O)cc2[N+](=O)[O-])cc(Cl)c1O | -5 | -3 | 1 | 67* | -24 | 93* | 73*
O=C(Nc1nc2ncccn2c1-c1ccc(F)c(F)c1)C1CC1 | . | . | . | 0 | 2 | . | .
Cn1ncc2c(Nc3cccc(Cl)c3)nc(Nc3cccc(Cl)c3)nc21 | -1 | 0 | 0 | 36* | -13 | 21 | 7.5*
COc1cc(/C=C(\CC(=O)O)c2nc3ccccc3s2)ccc1OCC(=O)Nc1ccccc1F | -5 | -1 | 2 | 59* | -22 | 62* | 23*
CCc1ccc(Nc2nnc(SCC(=O)Nc3ccc(C(=O)O)cc3)s2)cc1 | -3 | -3 | 0 | 36* | -6 | 22 | 5.0*
COc1ccc(-c2c/c(=N\c3nc(-c4ccccc4)c(C)s3)c3ccccc3o2)cc1O | 3 | 0 | 3 | 39* | -20 | 34 | 15*
COc1cc(C2C(C#N)=C(N)N(c3ccc(F)cc3)C3=C2S(=O)(=O)CC3)ccc1O (stereo not given) | -3 | -6 | 4 | 38* | -33 | 15 | 9.0*
CCCCCOC(=O)Nc1ccc(S(=O)(=O)Nc2cccc([N+](=O)[O-])c2)cc1 | -3 | -2 | 0 | 48* | -72 | 45* | 10*
COc1cc(Br)c(/C=C/c2ccc3cccc(O)c3n2)cc1OC | -3 | -1 | 0 | 14 | -3 | . | .
CCC1=C(C)CN(C(=O)NCCc2ccc(S(=O)(=O)NC(=O)NC3CCC(C)CC3)cc2)C1=O (stereo not given) | 0 | 0 | -2 | 42* | -2 | 33 | 5.0*
O=C1NC(=O)C(=Cc2ccccc2[N+](=O)[O-])S1 | -2 | -5 | 0 | 4 | -3 | . | .
COc1ccc(/C(O)=C2/C(=O)C(=O)N(CCN(C)C)C2c2cccnc2)cc1OC (stereo not given) | -5 | -1 | 0 | 0 | 2 | . | .
Cc1ccccc1S(=O)(=O)N1[C@@H](c2ccc(Cl)cc2)C(C(=O)O)=CC[C@H]1c1ccc(Cl)cc1 | -10 | 0 | -1 | 80* | -45 | 80* | 40*
Cc1ccc(N=Nc2c(O)[nH]c(=O)[nH]c2=O)cc1S(=O)(=O)Nc1ccc(Br)cc1 | -2 | -1 | 2 | 36* | -2 | 32 | 11*
COc1cc(/C=C2\SC(=S)N(NS(=O)(=O)c3ccccc3)C2=O)ccc1O | -6 | -5 | 3 | 19 | -3 | . | .
CC(C)[C@H]1Cn2nnc(-c3ccccc3)c2Cn2c3ccccc3c(=O)n21 | . | . | . | 3 | 5 | . | .
CCCOc1ccc(-c2nn(-c3ccccc3)cc2/C=C2\SC(N)=NC2=O)cc1C | -2 | -5 | 0 | 5 | -2 | . | .
CCc1nnc(NC(=O)CSc2nc(-c3ccccc3)nc3ccccc23)s1 | -3 | 5 | 0 | -1 | 14 | . | .
C=CCN1C(=O)[C@@H](CC(=O)NCc2cccc3ccccc23)[C@]2(C(=O)OCC)CCCCC/C=C/12 | . | . | . | 3 | -4 | . | .
